According to the supplement of paper PMC3334620:
The full ranking holds about 33,000 sequences; the median of “E-score (-0.5 to 0.5)” is about -0.04, and the highest 2% start at about 0.36. This excerpt belongs to a sample that is enriched for the highest values.

What follows are sequences tested against T1, Hmlalpha2 (UniProt P0CY09) (assay: PBM E-score (8-mer binding enrichment) (E-score (-0.5 to 0.5)); higher = stronger / more preferred TF binding). Details: protein concentration: 200 nM; construct: GST-full length.
T1 sequence: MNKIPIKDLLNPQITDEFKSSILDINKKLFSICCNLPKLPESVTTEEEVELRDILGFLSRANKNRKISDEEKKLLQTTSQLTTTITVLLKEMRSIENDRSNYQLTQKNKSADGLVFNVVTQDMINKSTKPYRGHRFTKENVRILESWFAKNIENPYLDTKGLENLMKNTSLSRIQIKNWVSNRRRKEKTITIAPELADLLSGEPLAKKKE
How it was run: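 Using PURExpress in vitro transcription/translation, GST-tagged yeast transcription factors were made in full-length or DNA-binding-domain form. These were applied at about 100-200 nM to double-stranded universal all-10-mer Agilent arrays, and bound protein was detected with fluorescent anti-GST. Scans were normalised with masliner before the Universal PBM Analysis Suite assigned E-scores to ungapped eight-base words pooled with their reverse complements.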

Sequence	PBM E-score
AAACACAG	0.318
CACCTATC	-0.0688
AAGTGCCG	0.00934
GGCAACAA	0.0607
GCCACGAC	-0.0179
GACACGTC	0.2
TAAACTTA	0.228
GCACATAA	0.12
CCGGTGCA	-0.247
CTTACGTA	0.307
CATACGCG	0.177
CCATGATC	-0.128
GACGCGGA	0.0365
GGCTCTTA	-0.184
ACACGCAA	0.35
ACTACACA	0.406
ATATTCTG	0.00643
TAGGAGAA	0.122
CAACATGG	0.403
AGTGTGTC	0.174
TGCAGCAA	-0.0391
AACATGTC	0.333
AGGTTATA	0.0651
GATTAAGA	0.0797
CTGTGTAA	0.483

Sequence	PBM E-score
CATGTAAG	0.47
CTACATGC	0.429
TAACACTA	0.316
CCTTAGAG	-0.462
CTGTTGTA	0.253
ACACGCTC	0.399
GAAACATA	0.192
GATACATA	0.32
CAGTTTGC	-0.118
CTTACATA	0.426
CTGGAAAG	-0.217
GGAAAGTA	-0.136
TAATTCGA	0.121
GTGGGCGA	-0.04
GGTGTGTA	0.423
CTCTGCCA	-0.219
AGGTGTTG	-0.053
CCTATTCA	-0.319
ACAACACG	0.417
GTAAACAA	0.37
AGCCTAAG	-0.223
TACACGGA	0.447
AACTGCGT	0.257
ATGATGTA	0.358
CTAACATA	0.273

Sequence	PBM E-score
ATACACTC	0.185
GTTATGCA	0.00491
TGACATAA	0.319
TCGTTTAA	0.293
AACATGGG	0.415
AAACGACT	-0.0906
ACGGGGGG	-0.22
ACCAGAGA	-0.144
AACATTAC	0.332
ATTTACCA	0.21
GCTATTCA	0.0214
ATGTCATA	0.311
AAGAGATG	-0.0147
GACACAAC	0.264
GACATGGA	0.263
AGAGTGCA	-0.0981
CCTGTGTA	0.43
ATGGTCAC	-0.0853
ACACGATC	0.426
ACCTTACC	0.0897
ATTGTAAC	0.221
CTGCGTAA	0.417
GTGATCAC	-0.229
CTATAACA	0.335
ACACACGC	0.288

Sequence	PBM E-score
GTGACACA	0.142
TGATCAAA	-0.137
CTCACACC	-0.254
AGTAGTCA	-0.00856
CAATTACC	0.0295
GCCTGTAA	0.254
AACCTCAA	0.0617
TGTACACA	0.418
TGCCTCCA	-0.233
ATAGCGAC	0.106
ACGATGTC	0.0103
ATCTACAT	0.452
CCAAGTGC	-0.171
AATACACG	0.473
TAACATGA	0.462
CTGTGTTA	0.398
AACACACA	0.391
CCCTAACG	-0.0128
CGTACACG	0.354
ACACACAC	0.326
AATGTTAC	0.269
TCTAAACA	0.228
AGGCATTC	-0.265
AAGACACA	0.183
GAGACGAC	-0.19

Sequence	PBM E-score
ACGTAAAG	0.372
AATGTAAT	0.461
CGTCCACA	-0.0612
ACATTACT	0.303
ACTTGTTA	0.259
CTATGCTC	-0.27
GTTACTGA	0.171
ATGTAAGC	0.374
ACTCTCCC	-0.283
GGTATGGA	-0.18
ATACATAG	0.415
GCAACACA	0.167
TATTAATA	0.173
AGATCCTA	-0.165
AGATGTTG	-0.0256
CCTAATCA	0.0766
AATCATGA	0.0793
GTGATGTA	0.382
GCACGCTA	-0.192
CTCAGAAG	-0.215
AAGGTAAC	0.0918
TAACACGA	0.469
ACTAACAC	0.293
GTCATGCA	0.133
CACCATGC	-0.0851

Sequence	PBM E-score
AAACAACT	0.0928
GAATTACC	0.107
ACGGGGAA	-0.0619
CCCCGTCC	-0.382
TACACGCA	0.442
CCACATAG	-0.105
CGTGTCGC	0.214
CCATGACC	-0.348
GGATGTCA	0.133
ATGTGAAT	0.297
CACATAAA	0.259
CGATGGAC	0.0281
CTTGAAAC	-0.111
AGTAGAAA	0.124
AACATGGC	0.406
AGCTTAAA	-0.0456
CGAATACC	-0.0493
GGAAGGTA	-0.132
GCGTCTCC	-0.033
CAAGAATG	-0.0486
ACCGTGTC	0.264
ACTGCCTC	-0.0994
AAGAGGCA	-0.184
GAGACGGA	-0.095
ACATGTAC	0.412

Sequence	PBM E-score
CATCTACA	0.338
ATACATAC	0.386
CATACCAA	0.141
CTGTTACA	0.281
CCCTTGTA	0.328
CGCGTGCA	-0.0161
ATAACACA	0.439
CCCAATCA	-0.113
AAATCTTC	0.0872
AACATATA	0.286
GCTGCAGC	-0.305
ATGTCAAC	0.374
ACATGGAA	0.317
ACACATGG	0.21
ACATGGCC	0.417
ACCCCCGA	-0.0909
CGTAGAAA	0.31
GATTTACC	0.18
CCATGAAC	-0.0422
AGCATGCT	0.151
AACATGAG	0.379
CACGTTAG	0.113
AGTAGTGC	-0.153
TACATGCA	0.438
CATTCTCG	-0.0595

Sequence	PBM E-score
CGTTGTAC	0.278
GAATTGAC	0.104
TGCTAACA	0.245
ATGTTGTC	0.364
GAGTAAAA	0.237
AACACTTC	0.138
GTGTGTCA	0.307
GTTTACAA	0.425
CGTACCTA	-0.0874
AAATACAC	0.431
GCCATGCA	0.0965
GGAAGCTA	-0.236
CATTCTGA	-0.213
ATGTTTAA	0.387
TACACGTA	0.428
CCATGTCC	-0.00972
ACGCTCCT	0.0508
AACATGCG	0.399
ATCTACAG	0.151
GTGAAATA	0.185
CTCAACAC	0.382
ATGTAAGA	0.433
AATTACAC	0.467
ATGCGTTG	0.205
GACACATA	0.26

Sequence	PBM E-score
GTGTCAAA	0.382
AGCATAGG	-0.178
CAACAAGA	0.225
ATAACACC	0.259
TCCTCGCA	-0.204
AACATGAC	0.425
CCCTCGCG	-0.199
CTTTTACA	0.453
AAAGCGAG	0.107
AAGTGCTG	0.107
AAAGCGAA	-0.132
AATCGGGG	-0.203
CCGGACAA	0.0112
GTGTGTAA	0.465
ATGTAAAT	0.477
CTGGAACC	-0.109
ATGGTAGA	0.079
AATCGTGA	-0.00694
AAGTAGGC	-0.0798
GCTGAATA	0.0885
GCCTGTAC	0.101
GCGTTAAC	0.379
AGTGTGTG	0.127
GAAGGACC	-0.245
AGGAAAGG	-0.238

Sequence	PBM E-score
CGATGTAC	0.221
AAATGCCG	-0.02
ACCAAAGG	-0.219
TTATCGAA	0.0652
ACATGCCT	0.3
TATCTGGA	-0.16
TGTATACA	0.428
ATCGGGGC	-0.175
AAACGGGT	0.153
TGCCACCA	-0.261
GTGTAACA	0.411
AATACGCG	0.399
CCCTACAC	0.247
ATGTGTCA	0.261
CTGTGTCA	0.0766
ATGGTAGC	-0.037
CTGTACAC	0.291
CACACAAG	0.248
AACACGGC	0.359
GCGTGTGA	0.284
GGCGTGAA	-0.0431
GTATAAAA	0.282
GCGTATAC	0.371
ATACCTCA	-0.072
ACCTCTTC	-0.0525

Sequence	PBM E-score
CACACGGA	0.0896
ATCGCGTC	0.216
ATTAATGA	0.0848
ATGACACA	0.302
ATTGTACG	0.123
GAACTACA	0.197
CTCGCTAC	-0.181
CCGGGCAG	-0.165
CTGTCCAA	-0.0758
CAGCATCC	-0.176
ACATATTA	0.389
AATTACGA	0.338
ACACGCTA	0.414
CCCTGGGC	-0.302
ATACACAA	0.42
GCATTACC	8e-05
AATGCTCG	0.0169
CACCTTCC	-0.11
ATCGCGTA	0.368
GCGCGGTA	0.0518
ACACGTGG	0.293
CACCGCCG	-0.288
GGTTGAAA	-0.0197
ACGTAAAT	0.376
AGGTCTGG	-0.101

Sequence	PBM E-score
GATACGCA	0.144
ACATACAT	0.421
AGACCTGC	-0.0816
AATTGACA	0.275
AAAACACG	0.426
TCGTGTCA	0.395
GTTAACCA	0.285
ACGACCCC	-0.127
CGCGTGTC	0.262
GAGGATCA	-0.143
TGATGTAA	0.389
CCGGTTTA	0.0123
CGTTTACA	0.452
CCATTACA	0.435
CAATCCTG	0.0153
CCAGTGAC	-0.125
AATCTCCA	0.042
GGATGGAA	-0.175
ACTTACAG	0.134
AACAGGTG	0.184
CGTAACGC	0.193
AAAAAGAT	-0.00444
TGTTTAAA	0.34
ATGCGAAT	-0.0339
TAAACACA	0.379

Sequence	PBM E-score
CGAGATCG	-0.0661
CGCGTAAA	0.454
CAAATCTG	-0.0335
AACACACG	0.319
CCTACATA	0.13
AACATGGT	0.384
CAACCACG	0.111
ACGTGTCA	0.392
CTGTAAAC	0.31
TGTTATAA	0.399
GATGCATC	0.0847
CGTAACAA	0.228
ACACGCCA	0.311
ACACATAG	0.282
TACGCTGA	0.122
GTAATAGA	0.257
CAATATTA	0.213
GACCTCCA	-0.0969
AGCCACCC	-0.289
CCAGGACG	0.0263
AGATGCCA	-0.254
TTCATGAA	-0.00198
AGGGGAGG	-0.299
ACATACAC	0.404
CGCGCGTA	0.283

Sequence	PBM E-score
ATGCGTTC	0.122
CCGCGGCC	-0.192
GAACGATC	-0.0263
CACAGAGA	0.0962
CTGAAAAC	0.1
ATATATAC	0.345
CCAGTAGC	-0.157
CACACACA	0.228
CCGGCAGC	-0.36
AGGAGAGG	-0.277
ACATGCTG	0.377
GAACATGC	0.272
ACATGGAT	0.388
TACTATAA	0.171
ACAACAAA	0.284
ATGAGTCG	-0.0768
CTCCCTCC	-0.389
ACATAACT	0.325
ACGTCCTC	-0.162
